# Where “and” joins values, the source holds several entries; their conditions need not be identical. Equal entries are not always repeated. Where two headings read alike, the source gives them in different places.
# How the values were obtained:
# PRKR = tested on: T1, PRKR; settings: concentration: 1 μM, replicates: in singlicate; n = 1
# T1 construct: gene EIF2AK2
# PRKX = settings: concentration: 1 μM, replicates: in singlicate; n = 1
# PRP4 = settings: concentration: 1 μM, replicates: in singlicate; n = 1
# PYK2 = tested on: T2, PYK2; settings: concentration: 1 μM, replicates: in singlicate; n = 1
# T2 construct: gene PTK2B
# QSK = settings: concentration: 1 μM, replicates: in singlicate, n = 1
# RAF1 = settings: concentration: 1 μM, replicates: in singlicate, n = 1
# RET = settings: concentration: 1 μM, replicates: in singlicate, n = 1
# RIOK1 = settings: concentration: 1 μM, replicates: in singlicate, n = 1
# RIOK2 = settings: concentration: 1 μM, replicates: in singlicate, n = 1
# RIOK3 = settings: concentration: 1 μM, replicates: in singlicate, n = 1
# RIPK1 = settings: concentration: 1 μM, replicates: in singlicate, n = 1
# RIPK2 = settings: concentration: 1 μM, replicates: in singlicate, n = 1
# RIPK4 = settings: concentration: 1 μM, replicates: in singlicate, n = 1
# RIPK5 = settings: concentration: 1 μM, replicates: in singlicate, n = 1
# ROCK1 = settings: concentration: 1 μM, replicates: in singlicate, n = 1
# ROCK2 = settings: concentration: 1 μM, replicates: in singlicate, n = 1
# ROS1 = settings: concentration: 1 μM, replicates: in singlicate, n = 1
# [1] = tested on: RPS6KA4(Kin.Dom.1-N-terminal); settings: concentration: 1 μM, replicates: in singlicate, n = 1
# [2] = tested on: RPS6KA4(Kin.Dom.2-C-terminal); settings: concentration: 1 μM, replicates: in singlicate, n = 1
# [3] = tested on: RPS6KA5(Kin.Dom.1-N-terminal); settings: concentration: 1 μM, replicates: in singlicate; n = 1
# 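Also: KINOMEscan kinase panel screen.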
structure (smiles),measurement,setting,value
Fc1ccc(-c2ncn(CCCNCc3ccccc3)c2-c2ccncc2)cc1,%Inh,PRKR,0%
same,%Inh,PRKX,0%
same,%Inh,PRP4,17%
same,%Inh,PYK2,1%
same,%Inh,QSK,1%
same,%Inh,RAF1,0%
same,%Inh,RET,18%
same,%Inh,RIOK1,0%
same,%Inh,RIOK2,11%
same,%Inh,RIOK3,28%
same,%Inh,RIPK1,9%
same,%Inh,RIPK2,0%
same,%Inh,RIPK4,29%
same,%Inh,RIPK5,26%
same,%Inh,ROCK1,27%
same,%Inh,ROCK2,32%
same,%Inh,ROS1,0%
same,%Inh,[1],0%
same,%Inh,[2],32%
same,%Inh,[3],0%
Oc1ccc2ncnc(Nc3ccc(OCc4ccccc4)cc3)c2c1 [GI262866],%Inh,PRKR,0%
same,%Inh,PRKX,11%
same,%Inh,PRP4,26%
same,%Inh,PYK2,0%
same,%Inh,QSK,10%
same,%Inh,RAF1,18%
same,%Inh,RET,12%
same,%Inh,RIOK1,18%
same,%Inh,RIOK2,4%
same,%Inh,RIOK3,10%
same,%Inh,RIPK1,1%
same,%Inh,RIPK2,100%
same,%Inh,RIPK4,6%
same,%Inh,RIPK5,0%
same,%Inh,ROCK1,0%
same,%Inh,ROCK2,0%
same,%Inh,ROS1,0%
same,%Inh,[1],8%
same,%Inh,[2],0%
same,%Inh,[3],4%
CNc1nccc(-c2c(-c3ccc(F)cc3)ncn2C2CCN(C)CC2)n1 [SB-222903],%Inh,PRKR,11%
same,%Inh,PRKX,0%
same,%Inh,PRP4,0%
same,%Inh,PYK2,0%
same,%Inh,QSK,0%
same,%Inh,RAF1,0%
same,%Inh,RET,0%
same,%Inh,RIOK1,0%
same,%Inh,RIOK2,0%
same,%Inh,RIOK3,3%
same,%Inh,RIPK1,3%
same,%Inh,RIPK2,40%
same,%Inh,RIPK4,0%
same,%Inh,RIPK5,2%
same,%Inh,ROCK1,56%
same,%Inh,ROCK2,0%
same,%Inh,ROS1,0%
same,%Inh,[1],15%
same,%Inh,[2],0%
same,%Inh,[3],0%
CC(C)(C)OC(=O)NC1CCCN(c2cc(-c3ccc4c(N)n[nH]c4c3)nc(N)n2)C1 (centres unmarked) [GSK2286096],%Inh,PRKR,0%
same,%Inh,PRKX,21%
same,%Inh,PRP4,0%
same,%Inh,PYK2,0%
same,%Inh,QSK,5%
same,%Inh,RAF1,7%
same,%Inh,RET,0%
same,%Inh,RIOK1,23%
same,%Inh,RIOK2,27%
same,%Inh,RIOK3,23%
same,%Inh,RIPK1,0%
same,%Inh,RIPK2,8%
same,%Inh,RIPK4,14%
same,%Inh,RIPK5,0%
same,%Inh,ROCK1,0%
same,%Inh,ROCK2,0%
same,%Inh,ROS1,0%
same,%Inh,[1],0%
same,%Inh,[2],0%
same,%Inh,[3],0%
Cc1ccc(C)c(NC(=O)NCCNc2ccnc(Nc3ccc(F)cc3)n2)c1 [GSK1379878],%Inh,PRKR,0%
same,%Inh,PRKX,0%
same,%Inh,PRP4,48%
same,%Inh,PYK2,7%
same,%Inh,QSK,0%
same,%Inh,RAF1,42%
same,%Inh,RET,3%
same,%Inh,RIOK1,36%
same,%Inh,RIOK2,0%
same,%Inh,RIOK3,37%
same,%Inh,RIPK1,4%
same,%Inh,RIPK2,0%
same,%Inh,RIPK4,0%
same,%Inh,RIPK5,9%
same,%Inh,ROCK1,7%
same,%Inh,ROCK2,0%
same,%Inh,ROS1,16%
same,%Inh,[1],0%
same,%Inh,[2],0%
same,%Inh,[3],0%
CCc1nc(-c2cccc(N(C)S(=O)(=O)c3ccccc3)c2)c(-c2ccnc(Nc3ccc(N4CCN(C(C)=O)CC4)nc3)n2)s1 [GSK1645895],%Inh,PRKR,17%
same,%Inh,PRKX,23%
same,%Inh,PRP4,16%
same,%Inh,PYK2,0%
same,%Inh,QSK,1%
same,%Inh,RAF1,18%
same,%Inh,RET,0%
same,%Inh,RIOK1,17%
same,%Inh,RIOK2,5%
same,%Inh,RIOK3,15%
same,%Inh,RIPK1,0%
same,%Inh,RIPK2,90%
same,%Inh,RIPK4,18%
same,%Inh,RIPK5,10%
same,%Inh,ROCK1,0%
same,%Inh,ROCK2,0%
same,%Inh,ROS1,0%
same,%Inh,[1],0%
same,%Inh,[2],0%
same,%Inh,[3],0%
Cc1cccc(-c2nc(Nc3ccc4[nH]nnc4c3)c3ccccc3n2)n1 [GW867587],%Inh,PRKR,0%
same,%Inh,PRKX,0%
same,%Inh,PRP4,0%
same,%Inh,PYK2,0%
same,%Inh,QSK,0%
same,%Inh,RAF1,0%
same,%Inh,RET,0%
same,%Inh,RIOK1,0%
same,%Inh,RIOK2,0%
same,%Inh,RIOK3,0%
same,%Inh,RIPK1,0%
same,%Inh,RIPK2,0%
same,%Inh,RIPK4,0%
same,%Inh,RIPK5,0%
same,%Inh,ROCK1,49%
same,%Inh,ROCK2,0%
same,%Inh,ROS1,0%
same,%Inh,[1],0%
same,%Inh,[2],0%
same,%Inh,[3],0%
Cl.Cl.c1ccc(-c2cc3ccncc3cc2OC2CCNCC2)cc1 [GSK1122999],%Inh,PRKR,0%
same,%Inh,PRKX,34%
same,%Inh,PRP4,0%
same,%Inh,PYK2,10%
same,%Inh,QSK,7%
same,%Inh,RAF1,12%
same,%Inh,RET,28%
same,%Inh,RIOK1,33%
same,%Inh,RIOK2,0%
same,%Inh,RIOK3,45%
same,%Inh,RIPK1,31%
same,%Inh,RIPK2,17%
same,%Inh,RIPK4,9%
same,%Inh,RIPK5,1%
same,%Inh,ROCK1,94.6%
same,%Inh,ROCK2,91.6%
same,%Inh,ROS1,33%
same,%Inh,[1],11%
same,%Inh,[2],39%
same,%Inh,[3],27%
CCC(CC)(CC)n1cnc2c(N)ncnc21 [SKF-97620],%Inh,PRKR,0%
same,%Inh,PRKX,0%
same,%Inh,PRP4,14%
same,%Inh,PYK2,7%
same,%Inh,QSK,27%
same,%Inh,RAF1,7%
same,%Inh,RET,4%
same,%Inh,RIOK1,21%
same,%Inh,RIOK2,8%
same,%Inh,RIOK3,0%
same,%Inh,RIPK1,0%
same,%Inh,RIPK2,1%
same,%Inh,RIPK4,41%
same,%Inh,RIPK5,25%
same,%Inh,ROCK1,44%
same,%Inh,ROCK2,0%
same,%Inh,ROS1,0%
same,%Inh,[1],24%
same,%Inh,[2],13%
same,%Inh,[3],14%
COc1ccc(-c2nc3n(c2-c2ccncc2)CCC3)cc1 [SKF-104493],%Inh,PRKR,0%
same,%Inh,PRKX,0%
same,%Inh,PRP4,13%
same,%Inh,PYK2,6%
same,%Inh,QSK; 1 µM,29% and 5%
same,%Inh,RAF1; 1 µM,0% and 15%
same,%Inh,RET; 1 µM,0% and 10%
same,%Inh,RIOK1; 1 µM,24% and 4%
same,%Inh,RIOK2; 1 µM,20% and 0%
same,%Inh,RIOK3; 1 µM,0% and 10%
same,%Inh,RIPK1; 1 µM,0% and 20%
same,%Inh,RIPK2; 1 µM,40% and 46%
same,%Inh,RIPK4; 1 µM,9% and 12%
same,%Inh,RIPK5; 1 µM,19% and 0%
same,%Inh,ROCK1; 1 µM,21% and 5%
same,%Inh,ROCK2; 1 µM,29% and 0%
same,%Inh,ROS1; 1 µM,10% and 28%
same,%Inh,[1]; 1 µM,7% and 0%
same,%Inh,[2]; 1 µM,2% and 0%
same,%Inh,[3],0%
